Results from the supplement of paper PMC8975748.
Structures can show the parent of a compound that is named as a salt.

What follows are molecules tested on Saccharomyces cerevisiae BY4741 SeMeCo community (assay: z-score of prototroph abundance vs DMSO median; higher = larger share of this subpopulation than in DMSO controls). Conditions: 10 µM; 24 h; SM minimal medium; subpopulation (auxotrophy): Prototroph.
Protocol: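 Fluorescent four-plasmid SeMeCo (self-establishing metabolically cooperating S. cerevisiae BY4741 community; plasmids pH-mRuby2, pL-mWasabi, pU-eCFP, pM-TagRFP657) was grown 24 h in minimal SM medium with each Selleck FDA-approved drug at 10 µM in 384-well plates. Cells were fixed and imaged by high-content confocal microscopy. For each auxotrophic subpopulation (and the prototroph), a z-score gives the deviation from the DMSO vehicle-control population median.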
For `C=C(C)[C@H]1Cc2c(ccc3c2O[C@@H]2COc4cc(OC)c(OC)cc4[C@@H]2C3=O)O1` [Rotenone (Barbasco)], the “z-score of prototroph abundance” value was -0.73.
With `CC(C)(O)C(Cl)(Cl)Cl` [Chlorobutanol] the “z-score of prototroph abundance” value was -0.27.
With `C=CCN1C[C@H](C(=O)N(CCCN(C)C)C(=O)NCC)C[C@@H]2c3cccc4[nH]cc(c34)C[C@H]21` [Cabergoline] the “z-score of prototroph abundance” value was -0.35.
`Cc1cc(O)ccc1Cl` [Chlorocresol] was tested, and the “z-score of prototroph abundance” value was 0.71.
`CC(=O)O[C@H]1C[C@@H]2CC[C@@H]3[C@H](CC[C@@]4(C)[C@H]3C[C@H]([N+]3(C)CCCCC3)[C@@H]4OC(C)=O)[C@@]2(C)C[C@@H]1[N+]1(C)CCCCC1` [Pancuronium dibromide] was tested, and the “z-score of prototroph abundance” value was 0.97.
For `CC[C@H]1[C@@H]2C[C@H]3[C@@H]4N(C)c5ccccc5[C@]45C[C@@H]([C@@H]2[C@H]5O)N3[C@@H]1O` [Ajmaline], the “z-score of prototroph abundance” value was 0.22.
For `C[C@@H]1CC[C@H]2[C@@H](C)C(=O)O[C@@H]3O[C@@]4(C)CC[C@@H]1[C@]32OO4` [Artemisinin], the “z-score of prototroph abundance” value was 1.7.
`CN(C)[C@@H]1C(=O)C(C(N)=O)=C(O)[C@@]2(O)C(=O)C3=C(O)c4c(O)cccc4[C@@](C)(O)[C@H]3[C@H](O)[C@@H]12` [Oxytetracycline (Terramycin)] was tested, and the “z-score of prototroph abundance” value was -0.34.
In the case of `CN[C@@H]1[C@@H](O)[C@@H](O[C@@H]2[C@@H](O)[C@H](O[C@H]3O[C@H]([C@@H](C)O)[C@@H](O)[C@H](O)[C@H]3N)[C@@H](N)C[C@H]2N)OC[C@]1(C)O` [Geneticin (G418 Sulfate)], the “z-score of prototroph abundance” value is reported as 0.1.
`COc1ccc(C(CN(C)C)C2(O)CCCCC2)cc1` (stereo not given) [Venlafaxine] was tested, and the “z-score of prototroph abundance” value was 0.19.
For `C=CC[C@]1(O)CC[C@H]2[C@@H]3CCC4=CC(=O)CCC4=C3C=C[C@@]21C` [Altrenogest], the “z-score of prototroph abundance” value was 0.56.
With `CN(C)[C@@H]1C(=O)C(C(N)=O)=C(O)[C@@]2(O)C(=O)C3=C(O)c4c(O)cccc4[C@@](C)(O)[C@H]3C[C@@H]12` [Tetracycline HCl] the “z-score of prototroph abundance” value was -0.24.
`O=C(O[C@H]1C[C@H]2CC[C@@H](C1)[N+]21CCCC1)C(O)(c1ccccc1)c1ccccc1` [Trospium chloride] was tested, and the “z-score of prototroph abundance” value was 0.42.
For `C=C[C@H]1CN2CC[C@H]1C[C@H]2[C@H](O)c1ccnc2ccccc12` [Cinchonidine], the “z-score of prototroph abundance” value was -0.41.
For `O=[N+]([O-])C(Br)(CO)CO` [Bronopol], the “z-score of prototroph abundance” value was -0.24.
In the case of `COc1ccc(C(CN(C)C)C2(O)CCCCC2)cc1` (stereo not given) [Venlafaxine HCl], the “z-score of prototroph abundance” value is reported as 0.
For `NCC(O)c1ccc(O)cc1` (racemic) [(+,-)-Octopamine HCl], the “z-score of prototroph abundance” value was 0.28.
`CCOC(=O)Nc1ccc(NCc2ccc(F)cc2)cc1N` [Retigabine 2HCl] was tested, and the “z-score of prototroph abundance” value was 0.05.
With `CC(NC(C)(C)C)C(=O)c1cccc(Cl)c1` (stereo not given) [Amfebutamone (Bupropion) HCl] the “z-score of prototroph abundance” value was 0.49.
For `COc1cc2c(cc1OC)C1CC(=O)C(CC(C)C)CN1CC2` (stereo not given) [Tetrabenazine (Xenazine)], the “z-score of prototroph abundance” value was 0.02.
With `CN1[C@@H]2CC[C@H]1C[C@@H](OC(=O)[C@H](CO)c1ccccc1)C2` [Hyoscyamine] the “z-score of prototroph abundance” value was 0.38.
With `C#C[C@]1(O)C=C[C@H]2[C@@H]3CCC4=CC(=O)CC[C@@H]4[C@H]3CC[C@@]21CC` [Gestodene] the “z-score of prototroph abundance” value was 0.59.
With `CN1[C@@H]2C[C@@H](OC(=O)[C@H](CO)c3ccccc3)C[C@H]1[C@@H]1O[C@@H]12` [Scopolamine HBr trihydrate] the “z-score of prototroph abundance” value was 0.7.
For `CCC1=C[C@H]2CN3CCc4c([nH]c5ccccc45)[C@](C(=O)OC)(C2)[C@H]13` [Catharanthine], the “z-score of prototroph abundance” value was 0.37.
With `COC(=O)C1=CCCN(C)C1` [Arecoline HBr] the “z-score of prototroph abundance” value was -0.55.
With `COc1ccc2[nH]cc(CCN)c2c1` [5-Methoxytryptamine] the “z-score of prototroph abundance” value was -0.96.
With `CCN1CC2(OC(=O)c3ccccc3NC(C)=O)CCC(OC)C34C1C(CC23)C1(O)CC(OC)C2CC4C1(O)C2OC` (stereo not given) [Lappaconitine] the “z-score of prototroph abundance” value was 0.24.
For `CCOC(=O)Nc1ccc(NCc2ccc(F)cc2)cc1N` [Retigabine], the “z-score of prototroph abundance” value was 0.21.
In the case of `C[CH2][Hg][S]c1ccccc1C(=O)[O-].[Na+]` [Thimerosal], the “z-score of prototroph abundance” value is reported as -17.3.
`C=CN1CCCC1=O.II` [Povidone iodine] was tested, and the “z-score of prototroph abundance” value was -1.1.
`CC[N+](C)(CC)CCOC(=O)C(O)(c1ccccc1)c1ccccc1` [Methylbenactyzine Bromide] was tested, and the “z-score of prototroph abundance” value was 1.09.
For `Nc1nc(N)nc(NC2CC2)n1` [Cyromazine], the “z-score of prototroph abundance” value was -1.21.
In the case of `COc1ccc2c3c([nH]c2c1)C(C)=NCC3` [Harmaline], the “z-score of prototroph abundance” value is reported as 3.47.
In the case of `O=C(O[C@H]1C[N+]2(CCCOc3ccccc3)CCC1CC2)C(O)(c1cccs1)c1cccs1` [Aclidinium Bromide], the “z-score of prototroph abundance” value is reported as -0.31.
In the case of `Cn1cc(C2=C(c3cn(C4CCN(Cc5ccccn5)CC4)c4ccccc34)C(=O)NC2=O)c2ccccc21`, the “z-score of prototroph abundance” value is reported as 0.73.
For `CN(C)C(=O)Oc1cccc([N+](C)(C)C)c1` [Neostigmine Bromide], the “z-score of prototroph abundance” value was 0.27.
In the case of `Oc1cccc2cccnc12` [8-Hydroxyquinoline], the “z-score of prototroph abundance” value is reported as 0.32.
With `CC[C@@H](C(N)=O)N1CCCC1=O` [Levetiracetam] the “z-score of prototroph abundance” value was 0.59.
With `CCCN1C[C@H](CSC)C[C@@H]2c3cccc4[nH]cc(c34)C[C@H]21` [Pergolide Mesylate] the “z-score of prototroph abundance” value was 0.88.
In the case of `N#Cc1nn(-c2c(Cl)cc(C(F)(F)F)cc2Cl)c(N)c1[S+]([O-])C(F)(F)F` (stereo not given) [Fipronil], the “z-score of prototroph abundance” value is reported as 0.88.
